# An excerpt weighted towards active compounds, which were near 1.5% of everything screened.
# GALK inhibitor – qHTS Assay for Inhibitors of Human Galactokinase (GALK) | 270,000 tested, 0.007% active | Purified GALK, Kinase-Glo residual ATP luminescence | Potency, µM (highest dose often 57.5 µM), for inactives: at the top dose activity change, negative = inhibition, most hits filed as inhibitors; also: potency is read from the fitted curve at half-maximal effect
#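 ATP-depletion format; final 35 uM ATP, 100 uM D-galactose, 5 nM enzyme; pH 8.0 HEPES/Mg2+ buffer; 60 min RT; luminescence read 10 min after detection reagent.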
# CtBP-E1A inh – qHTS Assay for Inhibitors of the CtBP/E1A Interaction; activity change, % (test concentration not listed); 340,000 tested, 0.49% active; AlphaScreen GST-E1A/His-CtBP binding, 1536-well; hits give low values; CtBP / adenovirus E1A interaction (AlphaScreen); in the data active = activity change below about -65%; inconclusive = mostly about -30% to -63%
#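 GST-E1A and His-tagged CtBP (125 nM each as 5X stock) were preincubated with pin-transferred compound for 2 h at 37 °C in the dark, then glutathione donor and nickel acceptor beads were added for 1 h before AlphaScreen reading.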
# rTrxR1 inhibitor – qHTS Assay for Inhibitors of Mammalian Selenoprotein Thioredoxin Reductase 1 (TrxR1): qHTS. recombinant rTrxR1, NADPH fluorescence consumption, selenite substrate. Thioredoxin reductase 1, cytoplasmic (Rattus norvegicus), O89049. 390,000 tested, 1% active. AID 588453, 2011. Potency, µM (highest dose often 114 µM), for inactives: at the top dose activity change, negative = inhibition, actives largely listed as inhibitors; also: potency is read from the fitted curve at half-maximal effect; nearly all actives have a fitted effect of over 65% in size
# Target sequence (O89049 whole entry, looked up): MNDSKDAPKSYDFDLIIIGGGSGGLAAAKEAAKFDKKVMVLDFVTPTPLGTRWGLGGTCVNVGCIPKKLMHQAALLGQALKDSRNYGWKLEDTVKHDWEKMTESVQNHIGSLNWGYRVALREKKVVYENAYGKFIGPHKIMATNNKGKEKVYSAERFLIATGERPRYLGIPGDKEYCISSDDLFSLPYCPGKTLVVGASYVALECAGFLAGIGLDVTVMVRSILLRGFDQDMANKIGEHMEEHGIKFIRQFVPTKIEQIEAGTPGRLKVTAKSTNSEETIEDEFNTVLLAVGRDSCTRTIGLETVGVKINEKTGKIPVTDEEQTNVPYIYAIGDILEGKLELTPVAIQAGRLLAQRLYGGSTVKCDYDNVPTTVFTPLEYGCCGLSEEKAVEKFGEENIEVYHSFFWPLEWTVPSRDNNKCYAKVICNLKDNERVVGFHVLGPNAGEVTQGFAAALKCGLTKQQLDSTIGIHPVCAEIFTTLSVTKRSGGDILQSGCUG
#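 Rat TrxR1 (90 nM in the dispensed reagent) was pre-reduced with 400 uM NADPH for 5 min at room temperature, then incubated with compound for 15 min. After 400 uM selenite was added, NADPH fluorescence (Ex 340/Em 450 nm) was followed for 8 min.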
# Eya2 inh – qHTS Assay for Inhibitors of the Phosphatase Activity of Eya2; recombinant Eya2, OMFP fluorescence dephosphorylation (OMFP is methylfluorescein phosphate); Potency, µM (series often up to 76.9 µM), for the others: at the highest dose activity, negative = inhibition, usual class: inhibitors; 330,000 tested, 0.006% active; also: potency is read from the fitted curve at half-maximal effect
#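 Eya2 (0.2 uM) preincubated 10 min at ambient with compound, then OMFP substrate added at 50 uM; 10 min reaction in 50 mM HEPES pH 7.5, 50 mM NaCl, 5 uM MgCl2, 0.05% BSA, 1 mM DTT. Fluorescence read at Ex 485/Em 525 nm.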
# Six1-Eya2 blk – qHTS Assay for Inhibitors of the Six1/Eya2 Interaction; 360,000 tested, 0.56% active; activity change, % (test concentration not listed); Homeobox protein SIX1 (Homo sapiens) + Protein phosphatase EYA2 (Homo sapiens), …; AID 651725, 2012; AlphaScreen GST-Six1/His-Eya2 binding, biochemical; hits give low values; in the data active = activity change below about -65%; inconclusive = mostly about -30% to -63%
#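 Compounds are tested against tagged Six1 and Eya2 proteins bridged by glutathione donor and nickel acceptor beads; after a one-hour incubation at 37 °C without light, AlphaScreen emission is recorded.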
# TrxR1 substrate – qHTS Assay for Substrates of Mammalian Selenoprotein Thioredoxin Reductase 1 (TrxR1): qHTS; 390,000 tested, 0.01% active; AID 588456, 2011; purified TrxR1 substrate turnover, NADPH consumption readout; Thioredoxin reductase 1, cytoplasmic (Rattus norvegicus), O89049; Potency, µM (top dose mostly 114 µM), inactives show at the top dose activity change, negative = substrate turnover; also: potency is read from the fitted curve at half-maximal effect; nearly all actives have a fitted effect of over 50% in size
#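 Rat TrxR1, dispensed at 90 nM, was prereduced with 400 uM NADPH (final) for 5 min at ~22 deg C, then incubated with compound 15 min before 400 uM selenite. A first-read NADPH fluorescence drop versus no-compound background flagged substrates.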
# An asterisk follows results filed as active; ? = inconclusive; · = no result given; ! = not confirmed by another sample; [ ] = remark or other dose. Unless noted, calls follow the shape of the dose curve; as a rule, active = well fitted curve in the direction sought with a large enough effect; inconclusive = small, poorly fitted or top-dose-only effect, or another doubt; inactive = no such curve, though single readings can be large; an effect the other way counts as inactive or inconclusive. % is scaled to controls: 0 for no effect and ±100 for the full control effect.
SMILES,GALK inhibitor,CtBP-E1A inh,rTrxR1 inhibitor,Eya2 inh,Six1-Eya2 blk,TrxR1 substrate
O=C(c1ccccc1)c1nn(-c2ccc(Cl)cc2)c(=O)cc1C(F)(F)F,0%,?,24%[57.1 µM],-16%,-15,6%[57.1 µM]
Cn1c(=O)c2cc(S(=O)(=O)NCCC(=O)NCc3ccccc3Cl)ccc2n(C)c1=O,3%,-81*,26%[57.1 µM],15%,-69*,12%[57.1 µM]
CCOc1ccccc1/C=N/NC(=O)c1c(C)nc2ccc(Br)cn12,-4%,-1,-8%,-5%,-2,-13%
S=c1[nH]nc(Cc2c[nH]c3ccccc23)o1,-3%,2,?,6%,1,12%
CC(C)(C)C1C/C(=C/c2ccccn2)C(=O)/C(=C/c2ccccn2)C1 (stereo not given),1%,4,35µM*,-15%,0,0%
Oc1c(C(c2ccccc2F)N2CCOCC2)sc2nc(-c3ccco3)nn12 (stereo not given),·,·,1%[57.1 µM],·,·,1%[57.1 µM]
S=c1nc(-c2ccccn2)c(-c2ccccn2)n[nH]1,·,-89*,·,·,-83*,·
CN(C)c1ccc(C=c2c3ccccc3n3c2cc(-c2ccc(Cl)cc2)[n+]3C)cc1,·,18,-17%,·,?,4%
COc1cc(OC)cc(C(=O)NCCc2csc(-c3cccc(C)c3)n2)c1,·,·,19%[57.1 µM],·,·,7%[57.1 µM]
O=C1c2cccc(Cl)c2C(=O)c2c1cccc2N1CCCC1,·,-90*,-6%,·,-91*,-6%
O=S(=O)(c1ccc(-c2csc(=Nc3ccc(F)cc3)n2CCCCCCO)cc1)N1CCCC1,·,·,16%,·,·,-1%
Oc1c(CN2CCOCC2)cc(COCc2ccccc2)c2cccnc12,0%,-88*,?,-1%,-92*,-12%
Cc1c(Cl)cccc1NS(=O)(=O)c1ccccc1,·,0,45%[57.1 µM],·,-5,26%[57.1 µM]
O=C(NNc1c2ccccc2nc2ccccc12)c1ccc(O)cc1,3%,-75*,6%,4%,?,1%
COc1ccccc1/C=C/C(=O)NCC(=O)N/N=C/c1cc(Br)ccc1OC,-3%,?,16%[57.1 µM],-5%,?,9%[57.1 µM]
CCc1cccc(N2C(=O)CSC23C(=O)N(Cc2ccccc2F)c2ccccc23)c1 (stereo not given),·,·,37%,·,·,19%
CSc1ccccc1NC(=S)Nc1ccc(S(N)(=O)=O)cc1,-1%,0,-21%[57.1 µM],9%,6,4%[57.1 µM]
COc1ccc2c(c1)c1c(c(=O)n(-c3ccc(C)cc3)c(=O)n1CC(=O)c1ccc(Cl)cc1)n2C,·,·,35%,·,·,6%
COc1ccc(C2=Nn3c(nnc3-c3ccccc3OC)SC2)cc1OC,-3%,?,2%,-5%,-29,-4%
CCOc1ccc(N2C(=O)CC(NCCNc3ccc([N+](=O)[O-])cn3)C2=O)cc1 (stereo not given),-2%,0,?,-12%,7,-2%
COc1cc(OC)c(NC(=O)Nc2nnc(N(C)C3CCCCC3)s2)cc1Cl,·,·,10%,·,·,-1%
COc1ccc(S(=O)(=O)Cc2ccc(C(=O)N3CCc4ccccc4C3)o2)cc1,2%,1,50µM*,3%,-1,6%
NC(=O)c1c(NC(=O)c2ccc(N3C(=O)CCC3=O)cc2)sc2c1CCCC2,·,·,?,6%,-68*,5%
N#CCCCN1C(=O)C(=C(C#N)C#N)c2ccccc21,-1%,-17,13µM*,8%,-12,-4%
O=c1cc(-c2ccccc2Cl)oc2cccc(O)c12,·,·,18%[57.1 µM],-4%,-1,0%[57.1 µM]
SMILES,GALK inhibitor,CtBP-E1A inh,rTrxR1 inhibitor,Eya2 inh,Six1-Eya2 blk,TrxR1 substrate
Cc1nn(CC(=O)N/N=C/c2cccs2)c(C)c1[N+](=O)[O-],0%,-6,13%[57.1 µM],0%,-5,5%[57.1 µM]
NCCCS(=O)(=O)O,·,4,11µM*!,-2%,2,11%[57.1 µM]
O=C1C2C3C=CC(C3=C3CCCCC3)C2C(=O)N1c1ccccc1 (stereo not given),0%,2,20µM*,?,5,4%
CCN(CC)c1ccc(/C=N/N2CCN(c3ccccc3OC)CC2)cc1,7%,-21,26%,-13%,-67*,-4%
CCCN1C(=O)CC(c2ccco2)Sc2ccccc21 (stereo not given),3%,-7,?,22%,-5,9%
COc1ccc(Br)cc1CN1C(=O)c2ccccc2C1C(=O)NC1CCCCCC1 (stereo not given),·,·,11%,·,·,1%
CCOC(=O)[C@H]1[C@H]2COc3ccc(C)cc3[C@@H]2N2C(=O)CN(Cc3ccc(C)cc3)C(=O)[C@@]12C,·,-3,15%[57.1 µM],0%,-2,6%[57.1 µM]
CC(C)N=c1scc(-c2cccs2)n1/N=C/c1ccc(O)c(O)c1O,0%,?,-13%,-23%,-76*,4%
O=[N+]([O-])c1ccc(O/N=[N+](\[O-])N2CCN(c3ccccc3)CC2)c([N+](=O)[O-])c1,·,·,32µM*,·,·,-7%
CCC[N+](C)(C)c1ccc(/C=C/c2ccnc3ccccc23)cc1,·,·,-25%,·,·,-11%
COC1(OC)C=CC(=O)C=C1NC(=O)c1ccccc1OC(C)=O,·,·,13µM*,·,·,-5%[57.1 µM]
CC(=O)ON1C(C)(C)Cc2noc(N)c2C1(C)C,-1%,3,7%,5%,3,-1%
O=C1OC(Nc2nc3ccccc3s2)c2ccccc21 (stereo not given),1%,7,-24%,-11%,1,-8%
COC(=O)c1ccc(Cl)cc1NC(=O)N1CCC(CN2CCC(C)CC2)CC1,·,·,6%,·,·,0%
COC(=O)c1ccc(NCc2c(O)ccc(O)c2Br)cc1Cl,·,3,32µM*,·,-12,-9%
CCC1Sc2ccc(S(=O)(=O)CCC(=O)NCc3ccc(C)o3)cc2NC1=O (stereo not given),-2%,-8,50µM*,7%,-6,-3%
C=CCN1C=C2C(=O)C(C)(OC(=O)c3ccc(OC)cc3)C(=O)C(c3ccco3)=C2C=C1CCCC (stereo not given),-1%,-15,7.1µM*,8%,-5,12%[57.1 µM]
O=S(=O)(NC(=S)NC1CCCCC1)c1ccccc1,0%,8,3.2µM*,5%,5,-6%
CNS(=O)(=O)c1cn(CC(=O)Nc2cccc(C(F)(F)F)c2)cc1S(=O)(=O)NC,·,·,28%,·,·,0%
CCOc1ccc(C(=O)N/N=C(\c2ccccc2)c2ccccn2)cc1,-1%,-67*,0%,10%,?,-6%

# Screens from PubChem BioAssay.
